We go through 25 compounds from the supplement of paper PMC9588786.

SMILES strings stand for the structures. ± gives the standard deviation of the averaged measurements.
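Further: viability read as CCK-8 absorbance at 450 nm in cells co-exposed to the GPX4 inhibitor RSL3, relative to a 0.01% DMSO vehicle control.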

The subject of the assay is HT-1080. Nature of the assay: relative cell viability with RSL3 co-treatment (fraction of control); higher = stronger protection from RSL3-induced ferroptosis (higher viability). Particulars: 10 µM.
Take `CC(C)N(CCC(=O)c1ccc2ccccc2c1)Cc1ccccc1`: the relative cell viability was determined as 0.863 ± 0.12. Consider `CCN1CCN(Cc2ccc(C(=O)Nc3ccc(C)c(Oc4ccc5c(c4)CC(=O)N5)c3)cc2C(F)(F)F)CC1`, for which the relative cell viability amounted to 0.46 ± 0.046. Then `CC(C)n1nc(-c2ccc3oc(N)nc3c2)c2c(N)ncnc21`, with 0.787 ± 0.058; and `O=C1c2ccc(Nc3ccc(F)cc3F)cc2CCc2ccc(OC[C@H](O)CO)cc21` [Skepinone-L], with 0.513 ± 0.12; and `Cn1cnc2c(F)c(Nc3ccc(Br)cc3Cl)c(C(=O)NOCCO)cc21` [Selumetinib (AZD6244)], with 0.807 ± 0.015. Take `COc1cc2ncnc(Nc3ccc(O)c(Br)c3)c2cc1OC`: the relative cell viability was determined as 0.8167 ± 0.0058. For the compound `O=C1NC(=O)C(=Cc2ccc(-c3ccc(F)cc3)o2)S1` (stereo in doubt), the relative cell viability was 0.887 ± 0.11. Regarding `COc1cc(N2CCC(N(C)C)CC2)ccc1Nc1ncc(Cl)c(Nc2ccccc2P(C)(C)=O)n1`, the relative cell viability amounted to 0.36 ± 0.082. For `O=c1cc(-c2cccc3c2Sc2ccccc2S3)oc(N2CCOCC2)c1`, the relative cell viability is 0.57 ± 0.21.

Take `Cc1ccccc1CN1C2=NCCN2C(=O)C2=C1CCN(Cc1ccccc1)C2` [TIC10 Analogue]: the relative cell viability came out at 0.62 ± 0.079. As for `Nc1nc(N)c2nc(-c3cccc(O)c3)c(-c3cccc(O)c3)nc2n1`, the relative cell viability turned out to be 0.72 ± 0.03.

`O=c1c(O)c(-c2ccc(O)c(O)c2)oc2cc(O)cc(O)c12` [Quercetin]: the relative cell viability amounted to 0.703 ± 0.074. On to `CCOc1cc2ncc(C#N)c(Nc3ccc(F)c(Cl)c3)c2cc1NC(=O)/C=C/CN(C)C` [Pelitinib (EKB-569)], for which the relative cell viability is 0.247 ± 0.081.

Turning to `CCCNC(=O)Nc1ccc(Oc2ncnc3cc(OC)c(OC)cc23)cc1Cl`, the relative cell viability turned out to be 0.757 ± 0.42.

With `COc1cc(Nc2ncc3c(n2)-c2ccc(Cl)cc2C(c2c(F)cccc2OC)=NC3)ccc1C(=O)O` [Alisertib (MLN8237)], the relative cell viability worked out at 0.39 ± 0.18. Turning to `COc1ccc(-c2nc(N3CCOCC3)c3sc(CN(C)c4ncc(C(=O)NO)cn4)cc3n2)cn1`, the relative cell viability was 0.577 ± 0.15.

For the compound `FC(F)(F)c1ccc(/C=C/c2nc(COc3ccc(CCCCn4ccnn4)cc3)co2)cc1` [Mubritinib (TAK 165)], the relative cell viability was determined as 0.653 ± 0.1. As to `Cc1cc(NC(=O)c2cccc(NC(=O)/C=C/CN(C)C)c2)ccc1Nc1nccc(-c2cccnc2)n1`, the relative cell viability amounted to 0.407 ± 0.086.

In the case of `Cc1ncc(-c2ccnc(Nc3ccc(S(C)(=O)=O)cc3)n2)n1C(C)C`, the relative cell viability was 0.43 ± 0.095. Consider `COc1ccc(-c2ccc3c(N4CCOCC4)nc(N4C[C@@H](C)O[C@@H](C)C4)nc3n2)cc1CO`, for which the relative cell viability worked out at 0.7 ± 0.07. Turning to `Oc1ccc(-c2nc(-c3ccc(F)cc3)c(-c3ccncc3)[nH]2)cc1`, the relative cell viability worked out at 0.717 ± 0.05.

Consider `C=CC(=O)Nc1ccc2ncnc(Nc3ccc(OCc4cccc(F)c4)c(Cl)c3)c2c1`, for which the relative cell viability turned out to be 1.01 ± 0.01. Regarding `CNC(=O)c1ccc(C)c(-n2c(C)cc(OCc3ccc(F)cc3F)c(Br)c2=O)c1`, the relative cell viability stood at 0.747 ± 0.067. Turning to `COc1c(C)c(C(=O)c2ccc(N)c(C(=O)O)c2)n2ccccc12`, the relative cell viability was determined as 0.653 ± 0.14. Regarding `Cc1ccc(S(=O)(=O)/C=C/C#N)cc1`, the relative cell viability is 0.463 ± 0.042.
